Screening results: PubChem, several laboratories
GRIN3A LBD mod = binders of NR3A ligand-binding domain, primary screen, biophysical, differential scanning fluorimetry, uHTS | Tm shift relative to glycine control, % at 25 µM | NR3A LBD differential scanning fluorimetry, Tm shift; 0% = protein alone, 100% = glycine-bound protein | Glutamate receptor ionotropic, NMDA 3A (GRIN3A) ligand-binding domain | 340,000 compounds, 2.5% hits;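 active = melting temperature shift of at least 10% of the positive control shift, at one fixed dose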
FAS-TE inh = FAS thioesterase domain inhibitors, primary screen, biochemical, fluorescence intensity, uHTS; Fatty acid synthase (Homo sapiens), P49327; recombinant FAS-TE, OMFH fluorogenic substrate, fluorescence endpoint; inhibition, % at 15 µM; 360,000 compounds, 0.67% hits;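 active = compounds whose normalised, plate-corrected inhibition of enzyme fluorescence in the single-dose primary screen is 50% or more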;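 note: 0% = DMSO with enzyme and 100% = substrate without enzyme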
ADAM17 inh = ADAM17 inhibitors, primary screen, biochemical, QFRET; Disintegrin and metalloproteinase domain-containing protein 17 (Homo sapiens), P78536; recombinant ADAM17, EDANS/DABCYL FRET peptide cleavage; inhibition, % at 6.95 µM; 370,000 compounds, 0.83% hits;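 active = inhibition above the mean of compounds lying between control limits plus 3 SD, set per campaign, cut at about 8.5% in these data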;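 note: 0% = DMSO-only wells as the low control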
proKLK7 act = proKLK7 zymogen activators, primary screen, biochemical, fluorescence intensity; purified proKLK7, EDANS-DABCYL substrate fluorescence; 100% is mature enzyme control, 0% vehicle; 370,000 compounds, 0.9% hits; activation, % at 7 µM; AID 652039, 2013; Kallikrein-7 (Homo sapiens), P49862;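 active = activation above the mean of all tested compounds plus 3 SD, computed per campaign excluding outliers beyond control limits, cut at about 13% in these data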
ADAM10 inh = human ADAM10 inhibitors, primary screen, biochemical, QFRET, HTS. Disintegrin and metalloproteinase domain-containing protein 10 (Homo sapiens), O14672. recombinant ADAM10, EDANS/DABCYL FRET peptide cleavage, 3 h. inhibition, % at 7 µM. 370,000 compounds, 0.62% hits;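 active = inhibition above a per-campaign cutoff equal to the mean of compounds falling between control-based bounds plus 3 SD, cut at about 20% in these data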;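 note: 0% = DMSO wells while the 100% control is not disclosed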
Target sequence (O14672 214-748 limits assumed): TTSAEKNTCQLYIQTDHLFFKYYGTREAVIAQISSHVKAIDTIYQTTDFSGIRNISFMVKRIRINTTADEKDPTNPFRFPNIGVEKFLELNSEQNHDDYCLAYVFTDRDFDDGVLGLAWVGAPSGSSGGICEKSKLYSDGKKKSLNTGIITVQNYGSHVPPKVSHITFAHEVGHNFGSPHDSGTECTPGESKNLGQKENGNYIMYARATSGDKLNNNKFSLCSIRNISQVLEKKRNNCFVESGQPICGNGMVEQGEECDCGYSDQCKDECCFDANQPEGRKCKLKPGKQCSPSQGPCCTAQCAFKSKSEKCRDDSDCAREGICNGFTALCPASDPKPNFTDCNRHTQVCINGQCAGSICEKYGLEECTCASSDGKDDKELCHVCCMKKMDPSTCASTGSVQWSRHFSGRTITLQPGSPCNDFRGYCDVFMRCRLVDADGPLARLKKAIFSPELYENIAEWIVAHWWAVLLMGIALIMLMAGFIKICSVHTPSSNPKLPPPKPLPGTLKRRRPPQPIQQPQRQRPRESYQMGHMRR
ADAM10 confirm = human ADAM10 inhibitors, confirmation, biochemical, QFRET, triplicate; shares compounds with ADAM10 inh; ADAM10 QFRET peptide cleavage, EDANS fluorescence; inhibition, % at 6.95 µM; 2,100 compounds, 1% hits; AID 743208, 2013;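 active = inhibition above about 20% chosen separately for each screening run, limit read from the data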;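 note: 0% = DMSO wells and 100% = marimastat wells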
ADAM17 counter = ADAM17 inhibitors, counter-screen for ADAM10 exosite inhibitor project, biochemical, QFRET, high throughput | shares compounds with ADAM10 inh | ADAM17 QFRET peptide cleavage, EDANS fluorescence | inhibition, % at 6.95 µM | 2,100 compounds, 0.5% hits | AID 743214, 2013;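 active = mean triplicate inhibition above the solvent-only control wells' mean plus 3 SD, cut at about 12% in these data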;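 note: 0% = DMSO wells and 100% = marimastat wells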
ADAM10 counter = ADAM10 inhibitors, counter-screen for ADAM17 exosite inhibitor project, biochemical, FRET, human ADAM10; inhibition, % at 6.95 µM; AID 743256, 2014; 2,900 compounds, 47% hits; recombinant ADAM10, EDANS/DABCYL FRET peptide cleavage, 3 h; shares compounds with ADAM17 inh;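 active = mean inhibition over the triplicate runs exceeds the activity threshold set in the earlier primary screen, cut at about 20% in these data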;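 note: 0% = DMSO wells and 100% = marimastat wells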
ADAM17 confirm = ADAM17 inhibitors, hit retest, confirmation, biochemical, QFRET peptide cleavage; recombinant ADAM17, EDANS/DABCYL QFRET peptide cleavage; shares compounds with ADAM17 inh; inhibition, % at 6.95 µM; 2,900 compounds, 65% hits;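 active = mean inhibition across replicates above the hit cutoff set in the primary screen, cut at about 8.5% in these data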;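 note: 0% = DMSO wells and 100% = marimastat wells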
* marks the source's active call; other numbers are inactive results; i = inactive; x = no result given. Most compounds without a hit are left out; they make up all but 4.6% or so of the library.

SMILES | GRIN3A LBD mod | FAS-TE inh | ADAM17 inh | proKLK7 act | ADAM10 inh | ADAM10 confirm | ADAM17 counter | ADAM10 counter | ADAM17 confirm
OC(c1cccc(Cl)c1)c1ncc(-c2ccc(Oc3ccccc3)cc2)[nH]1 (stereo not given) | x | 16 | 11* | -1 | 25* | 9 | 4 | 42* | 21*
CCCCNS(=O)(=O)c1ccc2nc(SCC(=O)Nc3ccccc3)[nH]c2c1 | -4 | 4 | 9.1* | 0 | 23* | 3 | -1 | 10 | 3
CCCCOCCCNC(=O)C[C@@H]1C[C@@]2(C(=O)OCC)CCCC=C2N(Cc2cccc3ccccc23)C1=O | x | 14 | 7 | 0 | 19 | x | x | x | x
CCOC(=O)c1c(NC(=O)CSc2ncnc3[nH]ncc23)sc2c1CCC(C)C2 (stereo not given) | 0 | -25 | 2 | 0 | -2 | x | x | x | x
CCc1cc(=O)oc2cc(C)c(CN3CCCCC3)c(O)c12 | -1 | -5 | -2 | -1 | -3 | x | x | x | x
C=CCOc1ccc(CNc2nn[nH]n2)cc1 | -3 | -24 | 9.1* | 0 | 17 | x | x | -15 | -3
O=S1(=O)c2c(NCc3ccco3)cccc2Oc2ccccc2CN1Cc1cn(Cc2ccc(C(F)(F)F)cc2)nn1 | x | x | 0 | -8 | -8 | x | x | x | x
C=CCn1c(SCC(=O)Nc2ccc(CCCC)cc2)nnc1-c1ccc(Cl)cc1 | x | x | -2 | 0 | 0 | x | x | x | x
COc1ccc(N=C2SC(CC(=O)Nc3cccc(Cl)c3)C(=O)N2Cc2ccco2)cc1 (stereo not given) | 12* | 35 | 14* | 0 | 21* | 9 | 3 | 23* | 16*
O=C(CSc1ccc2ccccc2c1Br)Nc1cccc(S(=O)(=O)NC2=NCCCCC2)c1 | 12* | 17 | 14* | 0 | 35* | 5 | 2 | 28* | 20*
O=C(Nc1cc(Cl)ccc1O)C1CC(c2c(F)cccc2Cl)=NO1 (stereo not given) | 0 | 9 | 9.6* | -1 | 26* | 9 | 4 | 19 | 12*
COCCCNC(=O)C[C@H]1C[C@@]2(C(=O)OC)C(=C[C@H](COCc3ccccc3)O[C@@H]2C)N(CCC2=CCCCC2)C1=O | x | x | 2 | 0 | 4 | x | x | x | x
CCCCc1ccc(NC(=O)CN(C)CC(=O)Nc2ccccc2Cl)cc1 | -12 | 19 | 16* | 0 | 34* | 2 | 1 | 20* | 9.6*
Cc1ccc(O)c(NC(=S)NC(=O)Cc2ccc(Cl)cc2)c1 | -7 | 1 | 2 | 0 | 10 | x | x | x | x
COc1ccc(C(=O)Nc2nc(-c3cccs3)cs2)cc1 | 16* | 21 | 10* | 1 | 21* | 9 | 3 | -10 | 3
Cn1c(SCc2cccc([N+](=O)[O-])c2)nc2ccccc2c1=O | -2 | 43 | 1 | 0 | 4 | x | x | x | x
Cc1ccccc1CN1CCCCC(NC(=O)Nc2cccc(F)c2)C1=O (stereo not given) | x | x | 0 | 0 | 14 | x | x | x | x
COc1cc(/C=C2\SC(=S)N(Nc3ncc(C(F)(F)F)cc3Cl)C2=O)ccc1O | 14* | 21 | 12* | 3 | 34* | 4 | 1 | 35* | 19*
COc1ccccc1NS(=O)(=O)c1cc(NC(=O)c2cc[n+]([O-])cc2)ccc1N1CCCC1 | 4 | 1 | 3 | 1 | 6 | x | x | x | x
O=c1[nH]c2cc(O)ccc2c2ccccc12 | x | -4 | -52 | -19 | -167 | x | x | x | x
CN(C)S(=O)(=O)c1cccc(-c2nn(-c3ccccc3)cc2/C=C(\C#N)c2nc3ccccc3[nH]2)c1 | -1 | 44 | -5 | -5 | -4 | x | x | x | x
COc1ccccc1NC(=O)c1ccc(NS(=O)(=O)c2c(C)noc2C)cc1 | -1 | -9 | -3 | 0 | -2 | x | x | x | x
Oc1ccc(C[C@H]2CN([C@@H](Cc3cccc(O)c3)CN3CCC[C@@H]3CN3C(=S)NC[C@@H]3Cc3ccccc3)C(=S)N2CC2CCCCC2)cc1 | x | -81 | 14* | -1 | 31* | 9 | 3 | 49* | 23*
Cc1cc2oc(=O)cc(-c3ccccc3)c2c(C)c1-c1ccc(O)cc1 | -12 | 35 | 16* | 0 | 33* | 8 | 3 | 19 | 13*
COC(=O)[C@]12C[C@H](CC(=O)N3CCSCC3)C(=O)N(Cc3ccco3)C1=C[C@H](COCc1ccccc1)O[C@@H]2C | x | x | 3 | 0 | 8 | x | x | x | x
Cc1c(-c2ccnc3cc(C(=O)O)nn23)cnn1C | 1 | -3 | -325 | 8 | i | x | x | x | x
Nc1nc(-c2ccccc2)c(N=Nc2ccccc2Cl)s1 | 3 | 25 | 16* | 1 | 26* | 14 | 5 | 40* | 25*
COc1ccc(C(=O)OCC(=O)NCc2ccco2)cc1S(=O)(=O)N1CCN(c2cccc(Cl)c2)CC1 | -2 | 20 | 17* | 1 | 29* | 9 | 2 | 28* | 18*
COc1ccc(OC)c(-c2csc(NC(=O)COC(=O)C3(C)CC3(Cl)Cl)n2)c1 (stereo not given) | 5 | 33 | 18* | 1 | 39* | 10 | 3 | 18 | 12*
